RORgamma inh – qHTS for inhibitors of ROR gamma transcriptional activity. Drosophila S2 Gal4-RORgamma UAS-luciferase reporter, 20 h. Nuclear receptor ROR-gamma (Mus musculus), P51450. AID 2551, 2010. Potency, µM (top dose mostly 53.6 µM), for inactives: at the highest dose activity change, negative = inhibition, hits mostly inhibitors. 310,000 compounds, 5.4% hits; note: potency is the fitted concentration of half-maximal effect; % is set by controls: 0 for no effect and ±100 for the full control effect; nearly all actives have a fitted effect of over 60% in size
Target sequence (P51450 whole entry, looked up, the tested form may be a part): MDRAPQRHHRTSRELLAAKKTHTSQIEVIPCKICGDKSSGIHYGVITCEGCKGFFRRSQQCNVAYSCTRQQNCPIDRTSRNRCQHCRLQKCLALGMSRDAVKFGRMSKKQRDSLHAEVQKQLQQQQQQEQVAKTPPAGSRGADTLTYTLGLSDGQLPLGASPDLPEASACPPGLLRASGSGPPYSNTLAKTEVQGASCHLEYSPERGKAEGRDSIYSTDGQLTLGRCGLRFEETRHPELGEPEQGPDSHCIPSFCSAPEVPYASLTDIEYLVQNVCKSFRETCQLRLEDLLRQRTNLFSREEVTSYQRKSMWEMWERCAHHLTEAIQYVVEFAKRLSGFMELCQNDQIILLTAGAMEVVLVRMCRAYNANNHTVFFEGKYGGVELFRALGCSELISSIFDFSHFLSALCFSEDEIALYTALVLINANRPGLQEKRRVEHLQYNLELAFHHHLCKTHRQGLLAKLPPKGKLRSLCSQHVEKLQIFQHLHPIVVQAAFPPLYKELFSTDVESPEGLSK
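Using a luciferase readout, inhibitors were identified by reduced reporter activity in Drosophila cells coexpressing a copper-inducible Gal4–ROR gamma fusion and UAS-driven Photinus luciferase, incubated 20 hr after 700 uM copper sulfate.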
CtBP-E1A blk – qHTS Assay for Inhibitors of the CtBP/E1A Interaction | CtBP / adenovirus E1A interaction (AlphaScreen) | AlphaScreen GST-E1A/His-CtBP binding, 1536-well; active compounds read low | activity change, % (no concentration beside the values) | 340,000 compounds, 0.49% hits; in the data active = activity change below about -65%; inconclusive = mostly about -30% to -63%; note: % is set by controls: 0 for no effect and ±100 for the full control effect
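Steps: dispense buffer (Tris pH 8.0, NaCl 300 mM, TCEP 1 mM, BSA, Tween 20); add 5X protein mix (GST-E1A, His-CtBP, 125 nM each); pin 23 nL compound; 2 h at 37 °C, dark; add 5X beads (50 ug/mL); 1 h; read.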
Six1-Eya2 inh – qHTS Assay for Inhibitors of the Six1/Eya2 Interaction. AlphaScreen GST-Six1/His-Eya2 binding, biochemical; active compounds read low. activity change, % (no concentration beside the values). 360,000 compounds, 0.56% hits; in the data active = activity change below about -65%; inconclusive = mostly about -30% to -63%; note: % is set by controls: 0 for no effect and ±100 for the full control effect
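GST-Six1 + His-Eya2 (5X stock: 250/500 nM); Tris pH 8.0, 300 mM NaCl, 0.05% BSA, 0.02% Tween 20; GSH donor/Ni acceptor beads; 1 h 37 °C dark; AlphaScreen readout.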
p53 reactivator – qHTS assay for re-activators of p53 using a Luc reporter; Potency, µM (highest dose often 92.2 µM), inactives show top-dose activity change, positive = activation, actives largely listed as activators; H1299 p53-A138V BP100-luciferase reporter, luminescence, 24 h; 320,000 compounds, 0.063% hits; note: potency is the fitted concentration of half-maximal effect; % of control where 0% means no effect; nearly all actives have a fitted effect of over 45% in size
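H1299 (p53-null), stable ts p53-A138V + BP100-Luc; 1000 cells/well, Opti-MEM/10% FBS; cpd 4 pt, 1:5; 24 h, 37 deg C, 5% CO2; detection reagent 10 min RT; luminescence.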
Gal4-VP16 FLuc – VP16 counterscreen qHTS for inhibitors of ROR gamma transcriptional activity; Drosophila S2 Gal4-VP16 UAS-luciferase, luminescence, 20 h; Potency, µM (top dose mostly 53.6 µM), for inactives: at the top dose activity, negative = inhibition, hits mostly inhibitors; 310,000 compounds, 3.5% hits; AID 2546, 2010;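 note: Gal4-VP16 expression switched on by copper sulfate through the metallothionein promoter; potency is the fitted concentration of half-maximal effect; % is set by controls: 0 for no effect and ±100 for the full control effect; nearly all actives have a fitted effect of over 50% in size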
* hit, by the source's call; [ ] = remark or other dose. An excerpt weighted towards active compounds, which were near 5.4% of everything screened. Unless noted, calls come from the whole dose curve; as a rule, active = well fitted curve in the direction sought with a large enough effect; inconclusive = small, poorly fitted or top-dose-only effect, or another doubt; inactive = no such curve, though single readings can be large; an effect the other way counts as inactive or inconclusive.

How did CC(C)(C)c1ccc(/C=C2\SC(=O)N(CCNC(=O)c3cccc(S(=O)(=O)N4CCOCC4)c3)C2=O)cc1 do in these assays?
RORgamma inh: inconclusive; CtBP-E1A blk: -15; Six1-Eya2 inh: -18; p53 reactivator: inconclusive; Gal4-VP16 FLuc: 2µM*

What do the screens show for `CCCCNC(=O)C(NC(=O)c1ccc(-c2ccccc2)cc1)C(=O)c1ccccc1` (configuration not stated)?
CtBP-E1A blk: -2; Six1-Eya2 inh: 5

What do the screens show for `Fc1ccc(-c2nc3n(c2-c2ccncc2)CCS3)cc1`?
RORgamma inh: -2%; Gal4-VP16 FLuc: -4%

What do the screens show for `Cc1n[nH]c(C)c1Cc1c(F)cccc1Cl`?
RORgamma inh: 16µM*; CtBP-E1A blk: 2; Six1-Eya2 inh: 1; p53 reactivator: 0%; Gal4-VP16 FLuc: -9%

Results for COc1ccc(NCC(=O)N/N=C/C=C\c2ccccc2)cc1 ?
RORgamma inh: 11µM*; CtBP-E1A blk: -3; Six1-Eya2 inh: -13; p53 reactivator: inconclusive; Gal4-VP16 FLuc: 13µM*

Results for COc1ccc(/C=N/Nc2nc(=O)[nH]nc2C)cc1OC ?
RORgamma inh: 11µM*; CtBP-E1A blk: -25; Six1-Eya2 inh: -14; p53 reactivator: 9%; Gal4-VP16 FLuc: 8%

What do the screens show for `CCOc1ccc(C2C(C#N)=C(N)SC(N)=C2C#N)cc1OC`?
RORgamma inh: inconclusive; p53 reactivator: -3%; Gal4-VP16 FLuc: 0%

What do the screens show for `Cc1cccc(OCC(=O)N/N=C\c2cc3c(cc2[N+](=O)[O-])OCO3)c1C`?
RORgamma inh: 30%; CtBP-E1A blk: -14; Six1-Eya2 inh: -17; p53 reactivator: -2%; Gal4-VP16 FLuc: 1%

What do the screens show for `Cc1ccc(C)n1Cc1ccc(C(=O)O)cc1`?
RORgamma inh: -2%; CtBP-E1A blk: 4; Six1-Eya2 inh: -71*; p53 reactivator: -4%; Gal4-VP16 FLuc: 16%

What do the screens show for `CCOC(=O)c1cnc(-n2nc(C)cc2C)nc1Nc1ccccc1OC`?
RORgamma inh: 1.3µM*; p53 reactivator: -3%; Gal4-VP16 FLuc: 2.2µM*

Results for COC(=O)C1=C(C(=O)OC)C(C(=O)OC)C(C(=O)OC)C(C(=O)OC)(C(=O)OC)C(C(=O)OC)=C1C(=O)OC (configuration not stated) ?
CtBP-E1A blk: 2; Six1-Eya2 inh: 9

How did Cc1ccc(Cl)cc1NC(C#N)c1ccccc1 (configuration not stated) do in these assays?
RORgamma inh: 4%; CtBP-E1A blk: 11; Six1-Eya2 inh: 9; p53 reactivator: 0%; Gal4-VP16 FLuc: 7%

What do the screens show for `O=S(=O)(Nc1ccc(-c2ccc3nncn3n2)cc1)c1cccc(F)c1`?
CtBP-E1A blk: 4; Six1-Eya2 inh: -7; p53 reactivator: -1%

How did Cc1ccc([N+](=O)[O-])cc1NC(=S)NC(=O)c1cccnc1 do in these assays?
RORgamma inh: 13µM*; CtBP-E1A blk: 0; Six1-Eya2 inh: 0; p53 reactivator: 2%; Gal4-VP16 FLuc: -24%

How did Cc1ccc(C2(C)NC(=O)N(CC(=O)Nc3cc(S(=O)(=O)N4CCCCC4)ccc3OC(C)C)C2=O)cc1 (configuration not stated) do in these assays?
CtBP-E1A blk: 0; Six1-Eya2 inh: -3; p53 reactivator: 3%

What do the screens show for `CCOc1ccc2c(c1)-c1c(ssc1=S)C(C)(C)N2C`?
RORgamma inh: inconclusive; CtBP-E1A blk: -71*; Six1-Eya2 inh: inconclusive; p53 reactivator: 15%; Gal4-VP16 FLuc: inconclusive

How did C[C@@]12C(=O)Nc3cc(F)c(F)cc3C(=O)N1[C@H]1c3cc(Cl)ccc3OC[C@@H]1[C@@H]2c1ccccc1 do in these assays?
CtBP-E1A blk: -9; Six1-Eya2 inh: -11; p53 reactivator: 12%

Results for CC1C(=O)NN=C1C(=O)N/N=C\C(Br)=C\c1ccccc1 (configuration not stated) ?
RORgamma inh: 1.3µM*; CtBP-E1A blk: inconclusive; Six1-Eya2 inh: -14; p53 reactivator: inconclusive; Gal4-VP16 FLuc: 1.6µM*

Results for Cc1cc(NC(=O)CSCC(=O)Nc2nc3ccccc3[nH]2)no1 ?
CtBP-E1A blk: -4; Six1-Eya2 inh: -6; p53 reactivator: 5%

What do the screens show for `COc1ccc(CCNc2nc(=S)[nH]c3cc(OC)c(OC)cc23)cc1OC`?
RORgamma inh: 10µM*; Six1-Eya2 inh: -88*; p53 reactivator: -4%; Gal4-VP16 FLuc: inconclusive

How did Cc1nc(C)c(-c2csc(NCc3ccco3)n2)s1 do in these assays?
RORgamma inh: 12%; CtBP-E1A blk: -24; Six1-Eya2 inh: -14; p53 reactivator: 23%; Gal4-VP16 FLuc: -26%

What do the screens show for `C=CCn1c(-c2ccccc2OC)n[nH]c1=S`?
RORgamma inh: 11µM*; CtBP-E1A blk: 1; Six1-Eya2 inh: 2; p53 reactivator: 0%; Gal4-VP16 FLuc: inconclusive

Results for CCn1nc(C)c(/C=N/NC(=S)Nc2ccc(Cl)cc2Cl)c1C ?
RORgamma inh: 1.8µM*; CtBP-E1A blk: 0; Six1-Eya2 inh: -6; p53 reactivator: 6%; Gal4-VP16 FLuc: 6.3µM*

Results for N/N=C(/Cc1nc2ccccc2[nH]1)c1ccc([N+](=O)[O-])cc1 ?
RORgamma inh: 14µM*; CtBP-E1A blk: -28; Six1-Eya2 inh: -13; p53 reactivator: 1%; Gal4-VP16 FLuc: inconclusive

What do the screens show for `CC(C)(C)c1ccc(-c2nnc(NC(=O)c3ccccc3)s2)cc1`?
RORgamma inh: 7.9µM*; CtBP-E1A blk: 8; Six1-Eya2 inh: 3; p53 reactivator: -3%; Gal4-VP16 FLuc: inconclusive

What do the screens show for `Cc1ccc(S(=O)(=O)NC(C(=O)Oc2cc3oc(=O)cc(C)c3cc2Cl)C(C)C)cc1` (configuration not stated)?
RORgamma inh: -4%; CtBP-E1A blk: -6; Six1-Eya2 inh: 8; p53 reactivator: -2%; Gal4-VP16 FLuc: 0%

What do the screens show for `O=C(NCc1ccccc1)C(=O)NCC1CCCN1S(=O)(=O)c1cccs1` (configuration not stated)?
CtBP-E1A blk: -2; Six1-Eya2 inh: 9; p53 reactivator: 0%

Results for CC1(C)OC(c2ccccc2)=C/C(=C/C=Nc2ccccc2)O1 ?
RORgamma inh: -11%; CtBP-E1A blk: 5; Six1-Eya2 inh: -10; p53 reactivator: 5%; Gal4-VP16 FLuc: 31%

How did Cc1cc(NC(=O)C2CCCC2)n(-c2nc3ccccc3[nH]2)n1 do in these assays?
RORgamma inh: 0.63µM*; CtBP-E1A blk: -1; Six1-Eya2 inh: 2; p53 reactivator: -2%; Gal4-VP16 FLuc: 1.4µM*

What do the screens show for `CNc1ncncc1-c1ccccc1CN(C)C`?
RORgamma inh: 2%; Gal4-VP16 FLuc: 2%

Results for Cn1c2ccccc2c2cc(/C=N/NC(=O)c3cc(O)ccc3O)ccc21 ?
RORgamma inh: inconclusive; CtBP-E1A blk: inconclusive; Six1-Eya2 inh: -69*; p53 reactivator: -12%; Gal4-VP16 FLuc: inconclusive

What do the screens show for `CN1CCN(C(=O)c2cc(C(C)(C)C)cc(C(C)(C)C)c2)CC1`?
RORgamma inh: 8%; CtBP-E1A blk: -24; Six1-Eya2 inh: 7; p53 reactivator: -1%; Gal4-VP16 FLuc: 4%

From PubChem BioAssay
